The text below walks through data of PubChem BioAssay (NCI).

Among the test systems are HCT-15 colon; HT29 colon; SNB-75 CNS; SNB-19 CNS; U251 CNS; PC-3 prostate; SK-MEL-5 melanoma; UACC-62 melanoma; SK-MEL-28 melanoma; SK-MEL-2 melanoma; EKVX NSCLC; SN12C renal; UO-31 renal; ACHN renal; CAKI-1 renal; CCRF-CEM leukemia; MOLT-4 leukemia.
What all share (assay): NCI-60 one-dose screen, 48 h (100 = growth as untreated, 0 = no growth, -100 = all killed)
The subject of a further assay is LOX IMVI melanoma. As to conditions: 10 µM unless noted.
The next assay relates to TK-10 renal. The conditions noted are these: 10 µM unless noted.
The test system of another assay is A498 renal. The conditions noted are these: 10 µM unless noted.

The structures appear in SMILES notation. “And” between values parts separate entries of the source, which are not always exact repeats. Equal values may be shown once. About 83,000 compounds went through this panel and 20% of them were active in at least one assay; those are over-represented in the sample as a whole.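 Each cell line was grown in a 96-well plate and treated with one concentration of compound for 48 hours. Values below 10 were considered active.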 The source made the active and inactive calls.

As for `O=C(O)CCCCc1ccc([N+](=O)[O-])cc1`, the growth in the assay on HCT-15 colon (10 µM unless noted) was 101% (inactive); with HT29 colon (10 µM unless noted), 105% (inactive) and 98.1% (inactive); in the assay on SNB-75 CNS (10 µM unless noted), 98.7% (inactive) and 89.7% (inactive); with SNB-19 CNS (10 µM unless noted) it was 101% (inactive) and 105% (inactive); with U251 CNS (10 µM unless noted) it was 97.4% (inactive) and 108% (inactive); in the assay with PC-3 prostate (10 µM unless noted) it was 88.5% (inactive) and 86.5% (inactive). Besides, the growth with SK-MEL-5 melanoma (10 µM unless noted) was 107% (inactive) and 105% (inactive); with UACC-62 melanoma (10 µM unless noted) it was 104% (inactive) and 90.4% (inactive); with LOX IMVI melanoma, 92.7% (inactive) and 107% (inactive); in the assay with SK-MEL-28 melanoma (10 µM unless noted), 113% (inactive) and 107% (inactive); in the assay on SK-MEL-2 melanoma (10 µM unless noted), 98.9% (inactive) and 113% (inactive); in the assay with EKVX NSCLC (10 µM unless noted), 107% (inactive) and 126% (inactive). The growth was 98.9% (inactive) and 96.5% (inactive) in the assay with SN12C renal (10 µM unless noted); 82.4% (inactive) and 73.3% (inactive) with UO-31 renal (10 µM unless noted); 106% (inactive) and 99.4% (inactive) in the assay on TK-10 renal; 103% (inactive) and 98.5% (inactive) with ACHN renal (10 µM unless noted); 107% (inactive) and 102% (inactive) with CAKI-1 renal (10 µM unless noted); 84.4% (inactive) and 127% (inactive) in the assay on A498 renal. Further, the growth with CCRF-CEM leukemia (10 µM unless noted) was 97.1% (inactive) and 91.2% (inactive); in the assay on MOLT-4 leukemia (10 µM unless noted) it was 99.4% (inactive) and 88.5% (inactive).

Take `Cc1nnc(NC/C=C/c2ccccc2)s1`: the growth in the assay on HCT-15 colon (10 µM unless noted) is 98.3% (inactive) and 104% (inactive); with HT29 colon (10 µM unless noted), 107% (inactive) and 116% (inactive); with SNB-75 CNS (10 µM unless noted) it was 86.3% (inactive) and 103% (inactive); with SNB-19 CNS (10 µM unless noted), 108% (inactive) and 113% (inactive); in the assay with U251 CNS (10 µM unless noted), 97.8% (inactive); in the assay on PC-3 prostate (10 µM unless noted) it was 94% (inactive) and 99.5% (inactive). Further, the growth was 101% (inactive) and 102% (inactive) in the assay on SK-MEL-5 melanoma (10 µM unless noted); 104% (inactive) in the assay on UACC-62 melanoma (10 µM unless noted); 96.1% (inactive) and 97.5% (inactive) in the assay on LOX IMVI melanoma; 104% (inactive) and 103% (inactive) in the assay on SK-MEL-28 melanoma (10 µM unless noted); 122% (inactive) in the assay with SK-MEL-2 melanoma (10 µM unless noted); 101% (inactive) in the assay with EKVX NSCLC (10 µM unless noted). Moreover, the growth in the assay on SN12C renal (10 µM unless noted) is 105% (inactive) and 108% (inactive); in the assay with UO-31 renal (10 µM unless noted), 87.1% (inactive) and 91.2% (inactive); in the assay on TK-10 renal, 96.4% (inactive) and 111% (inactive); with ACHN renal (10 µM unless noted), 103% (inactive) and 112% (inactive); with CAKI-1 renal (10 µM unless noted), 112% (inactive); in the assay on A498 renal, 96.1% (inactive). Moreover, the growth is 113% (inactive) in the assay on CCRF-CEM leukemia (10 µM unless noted); 92.8% (inactive) and 111% (inactive) in the assay with MOLT-4 leukemia (10 µM unless noted).

For the compound `Cc1[nH]c(-c2nc3ccccc3[nH]2)c(C)c1C(=O)NC(C)C1CCCCC1` (stereo unspecified), the growth was 69% (inactive) in the assay on HCT-15 colon (10 µM); -80.6% (active) in the assay with HCT-15 colon (100 µM); 94.8% (inactive) in the assay with HT29 colon (10 µM); -38.4% (active) in the assay on HT29 colon (100 µM); 79.6% (inactive) in the assay with SNB-75 CNS (10 µM); -98.9% (active) in the assay with SNB-75 CNS (100 µM). The growth was 86.6% (inactive) with SNB-19 CNS (10 µM); -94.7% (active) in the assay on SNB-19 CNS (100 µM); 96.7% (inactive) with U251 CNS (10 µM); -64.5% (active) in the assay on U251 CNS (100 µM); 78.5% (inactive) in the assay on PC-3 prostate (10 µM); -58.3% (active) in the assay on PC-3 prostate (100 µM). The growth with SK-MEL-5 melanoma (10 µM) was 80.2% (inactive); in the assay on SK-MEL-5 melanoma (100 µM) it was -99.6% (active); in the assay with UACC-62 melanoma (10 µM) it was 78.1% (inactive); in the assay with UACC-62 melanoma (100 µM) it was -96.5% (active); in the assay on LOX IMVI melanoma, 84.7% (inactive); in the assay with SK-MEL-28 melanoma (10 µM), 89.2% (inactive). For the same compound, the growth in the assay on SK-MEL-28 melanoma (100 µM) was -94.9% (active); in the assay with SK-MEL-2 melanoma (10 µM), 87.2% (inactive); with SK-MEL-2 melanoma (100 µM), -81.6% (active); with EKVX NSCLC (10 µM), 93.2% (inactive); in the assay on EKVX NSCLC (100 µM) it was -84.9% (active); in the assay with SN12C renal (10 µM), 86.1% (inactive). In addition, the growth was -89.7% (active) with SN12C renal (100 µM); 89% (inactive) in the assay with UO-31 renal (10 µM); -97.8% (active) in the assay on UO-31 renal (100 µM); 99% (inactive) with ACHN renal (10 µM); -90.9% (active) in the assay with ACHN renal (100 µM); 85.8% (inactive) in the assay on CAKI-1 renal (10 µM). For the same compound, the growth was -97.2% (active) with CAKI-1 renal (100 µM); -93.3% [100 µM] (active) with A498 renal; 81.3% (inactive) in the assay on CCRF-CEM leukemia (10 µM); -72.7% (active) in the assay on CCRF-CEM leukemia (100 µM); 72.4% (inactive) in the assay on MOLT-4 leukemia (10 µM); -51.3% (active) with MOLT-4 leukemia (100 µM).

`O=[N+]([O-])c1ccccc1N(S(=O)(=O)c1ccccc1)S(=O)(=O)c1ccccc1`: the growth was 105% (inactive) and 90.4% (inactive) in the assay on HCT-15 colon (10 µM unless noted); 109% (inactive) and 103% (inactive) in the assay on HT29 colon (10 µM unless noted); 96.2% (inactive) in the assay on SNB-75 CNS (10 µM unless noted); 107% (inactive) and 98.6% (inactive) in the assay with SNB-19 CNS (10 µM unless noted); 91.5% (inactive) and 87.8% (inactive) in the assay with U251 CNS (10 µM unless noted); 80.3% (inactive) and 77.7% (inactive) in the assay on PC-3 prostate (10 µM unless noted). Besides, the growth in the assay on SK-MEL-5 melanoma (10 µM unless noted) was 110% (inactive); in the assay on UACC-62 melanoma (10 µM unless noted) it was 76.1% (inactive) and 66% (inactive); with LOX IMVI melanoma, 98.7% (inactive) and 84.7% (inactive); in the assay with SK-MEL-28 melanoma (10 µM unless noted) it was 115% (inactive) and 111% (inactive); in the assay on SK-MEL-2 melanoma (10 µM unless noted), 106% (inactive); in the assay on EKVX NSCLC (10 µM unless noted) it was 102% (inactive) and 85.1% (inactive). The growth with SN12C renal (10 µM unless noted) was 102% (inactive) and 99.2% (inactive); in the assay on UO-31 renal (10 µM unless noted), 86.7% (inactive) and 67% (inactive); with TK-10 renal it was 93.3% (inactive) and 97.1% (inactive); in the assay with ACHN renal (10 µM unless noted) it was 102% (inactive) and 93.4% (inactive); in the assay on CAKI-1 renal (10 µM unless noted), 79.4% (inactive) and 56.3% (inactive); with A498 renal it was 86.9% (inactive) and 98.6% (inactive). Also, the growth in the assay with CCRF-CEM leukemia (10 µM unless noted) is 53.7% (inactive) and 105% (inactive); in the assay on MOLT-4 leukemia (10 µM unless noted), -13.5% (active) and 103% (inactive).
